Screening results deposited in PubChem by Paczesny and Yang Labs, IUPUI and University of Michigan.
The sample as a whole holds a higher share of hits than the screen did.
ST2 inh = IL1RL1 inhibition; Q01638; AlphaLISA ST2-Fc/biotin-IL-33 interaction, 1 h; inhibition, % for hits at 17 µM; 78,000 compounds, 2.3% hits; AID 1259354; in the data active = inhibition above about 30%
Target sequence (Q01638 whole entry, looked up): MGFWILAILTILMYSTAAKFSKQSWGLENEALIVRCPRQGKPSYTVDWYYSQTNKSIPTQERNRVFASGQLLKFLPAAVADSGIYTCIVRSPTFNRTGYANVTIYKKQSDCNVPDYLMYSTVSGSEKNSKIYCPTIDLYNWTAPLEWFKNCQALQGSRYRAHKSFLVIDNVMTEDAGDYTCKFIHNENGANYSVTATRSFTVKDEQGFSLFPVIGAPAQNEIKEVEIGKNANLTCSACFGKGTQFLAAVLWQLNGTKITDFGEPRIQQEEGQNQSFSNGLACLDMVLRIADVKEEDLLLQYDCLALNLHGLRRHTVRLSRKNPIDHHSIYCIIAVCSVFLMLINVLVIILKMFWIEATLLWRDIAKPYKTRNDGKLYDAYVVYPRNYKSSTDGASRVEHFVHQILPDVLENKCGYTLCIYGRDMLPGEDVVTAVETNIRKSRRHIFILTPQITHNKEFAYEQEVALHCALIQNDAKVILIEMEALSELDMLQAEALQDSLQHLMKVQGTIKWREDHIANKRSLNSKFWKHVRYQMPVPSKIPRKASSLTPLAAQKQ
Of the large screens only hits and unclear results are named; the others gave an inactive call.

Cc1ccccc1-n1cc(-c2ccnc(NC3CCNCC3)n2)cn1	none
O=C(Nc1ccc([C@@H](O)[C@H]2COCC(=O)N2Cc2ccccc2)cc1)c1cccs1	none
Cc1cccc(N=Cc2cc3c(cc2[N+](=O)[O-])OCO3)c1C	ST2 inh 39%
Cc1ccc2[nH]c3c(c2c1)CN(Cc1ccccc1)CC3	none
CNc1nc(-c2cc(NC3CCNCC3)nc3[nH]ccc23)nc2c1CCC2	ST2 inh 37%
Cc1cccc(N2C(=O)CC(N3CCOCC3)C2=O)c1 (configuration not stated)	none
COc1cc(NC(=O)NC[C@H]2O[C@@H](CO)[C@@H](O)[C@H]2N2CCN(c3cccc(C(F)(F)F)c3)CC2)cc(OC)c1	ST2 inh 86%
C[C@H]1[C@@H]2[C@@H](O)[C@H]([C@H](C)C(=O)NCc3cccs3)CC[C@@]2(C)CC[C@@H]1NC(=O)C1CC1	none
CN(C)c1nc2nonc2nc1Nc1cccc(Cl)c1	none
Oc1oc(-c2ccc(Cl)cc2)nc1C=Nc1ccc(Br)cc1	none
Cn1c2c(c3cc([N+](=O)[O-])ccc31)CCCC2=O	none
CC1(C)CCN2CCC(C)(C)c3c(O)ccc1c32	ST2 inh 73%
O=C(O)CCC(=O)N1CCc2cc(S(=O)(=O)NC3CCCCCCC3)ccc21	none
CC1=C(C(=O)OC(C)C)C(c2ccccc2F)CC(=O)N1 (configuration not stated)	none
O=C1NN(c2ccc(Br)cc2)C(=O)/C1=C\c1cccn1-c1ccc([N+](=O)[O-])cc1	ST2 inh 33.0%
COc1ccc(/C=C2\C(=O)N(c3ccccc3)N=C2C)cc1[N+](=O)[O-]	none
CCN(c1ccccc1C)S(=O)(=O)c1cc(Cl)ccc1Cl	none
Cc1ccccc1-n1c(-c2ccc(Br)cc2)cn2c3c(=O)n(C)c(=O)n(C)c3nc12	none
O=C(CN1CCN(Cc2ccccc2F)S1(=O)=O)Nc1ccccc1	none
COc1ccccc1Cc1nc(-c2ccc([N+](=O)[O-])cc2)no1	ST2 inh 30%
COc1cc(-c2ncnn2-c2ccc(C)c(Cl)c2)cc(OC)c1OC	none
COc1ccc(S(=O)(=O)N2CCC(N(C)C(C)C)CC2)cc1	none
O=C(Cn1cnc2sc3c(c2c1=O)CCCC3)Nc1ccc(Oc2ccccc2)cc1	none
CCc1c(C)cc(C(=O)N2CC[C@@H](c3ccc4c(c3)OCO4)[C@H](O)C2)c(=O)n1C	none
CCOc1ccc(/C=c2\sc3n(c2=O)CN(c2cccc(C(C)=O)c2)CN=3)cc1	ST2 inh 31.0%
O=C1N=c2ccc(Cl)cc2=C1c1sc(Nc2ccc(Cl)cc2)nc1O	ST2 inh 44.0%
Oc1oc(-c2ccc(Cl)cc2)nc1C=Nc1ccccc1Br	ST2 inh 31%
COc1cccc(N2CCC(N3CCCC(N4CCN(c5ccccc5C)CC4)C3)CC2)c1 (configuration not stated)	none
CN(CC1CCCCN1C)C(=O)c1cc(COc2ccc(F)cc2Cl)on1 (configuration not stated)	none
CC(C)(C)CC(=O)Nc1ccc([N+](=O)[O-])cc1	none
CC(=O)c1sc2ccccc2c1OC(=O)c1cccc(Br)c1	none
CCOC(=O)C1(Cc2ccccc2C)CCCN(C(=O)c2cnccn2)C1 (configuration not stated)	none
CC(C)N1C(=O)S/C(=C\c2ccc(-c3cccc(C(=O)O)c3)o2)C1=O	none
COc1cc(F)c(CN2CCC3(CCCO3)CCC2=O)cc1OC (configuration not stated)	none
COc1cc(OC)c(C2C(C#N)=C(N)OC3=C2C(=O)CCC3)cc1Br (configuration not stated)	none
Cn1c(=O)c2nc(-c3ccccc3)oc2c2ccccc21	none
CCS(=O)(=O)N1CCCC(C(=O)NC2CCCC(C)C2C)C1 (configuration not stated)	none
Cc1ccnc(NC(c2ccncc2)c2ccc3cccnc3c2O)c1 (configuration not stated)	none
CSc1cccc(NC(=O)CCS(=O)(=O)c2ccc(Br)s2)c1	none
CCCCNC(=O)c1cc2cc3cc(OC)ccc3nc2s1	none
Cc1[nH]n(-c2ccc(Cl)cc2)c(=O)c1C=Nc1cccc(Nc2ccccc2)c1	ST2 inh 30%
COc1ccc(C2C(C#N)=C(N)Oc3n[nH]c(-c4ccc(F)cc4)c32)cc1OC (configuration not stated)	ST2 inh 31%
CC(=O)c1ccc(C(=O)N2CCC3(CCCN(CCC4CCCCC4)C3)C2)cc1 (configuration not stated)	none
O=C(O)[C@H]1O[C@@H](Oc2cc(O)c3c(=O)cc(-c4ccc(O)cc4)oc3c2)[C@H](O)[C@@H](O)[C@@H]1O	none
O=C(Nc1sc2c(c1C(=O)NCc1ccco1)CCCC2)c1ccccc1[N+](=O)[O-]	ST2 inh 30%
CCc1nnc(NC(=O)C(C(C)C)N2C(=O)c3ccccc3C2=O)s1 (configuration not stated)	none
Cc1cc(C)cc(NC(=O)c2c(N)sc3c2CCCC3)c1	none
CCc1nc2ccc(C(=O)NCCN(C)C)cc2nc1CC	none
Cc1ccc(C(=O)c2c[nH]c3ccc(F)cc3c2=O)cc1C	none
NS(=O)(=O)c1ccc(CCNC(=O)c2ccc(N3CCSc4ccccc43)s2)cc1	none
CCOC(=O)N1CCN(c2ccccc2F)CC1	none
O=C(c1cnc(Nc2ccccc2)nc1)N1CCCC(CCc2ccc(F)cc2)C1 (configuration not stated)	none
Cc1cccn2c(=O)c3cc(C(=O)NCc4cccnc4)c(=N)n(CCCn4ccnc4)c3nc12	none
COc1ccc(-c2nc(CN(Cc3c(C)nn(C)c3C)C3CC3)c(C)o2)c(C)c1C	none
Cc1ccc(NS(=O)(=O)c2ccc([N+](=O)[O-])cc2)cc1	none
COc1ccc(Cn2c(CNC(=O)c3cccc(C)c3)nc3cccnc32)cc1	none
c1csc(C2=NN3C(C2)c2ccccc2OC32CCCC2)c1 (configuration not stated)	none
CCN(CCCNC(=O)c1cc2cc3ccc(OC)cc3nc2s1)c1ccccc1	ST2 inh 31%
COc1ccc2c(C)c(C(=O)O)oc2c1	none
O=C(c1cc(F)c(F)cc1Cl)n1nnc2ccccc21	none
CCN(C(=O)Cc1c(C(=O)O)[nH]c2ccc(Cl)cc12)c1cc(OC)ccc1OC	none
c1cncc(CN2CC[C@H](c3nnc(-c4cccnc4)o3)C2)c1	none
Cc1noc(C)c1CC(=O)NCCN1Cc2ccccc2OC(c2ccsc2)C1 (configuration not stated)	none
Cc1ccc(NC(=O)c2ccccc2[N+](=O)[O-])cc1	none
O=C(Nc1ncc(S(=O)(=O)c2ccc([N+](=O)[O-])cc2)s1)c1ccccc1Br	none
O=C1NC(=O)N(c2cccc(F)c2)C(=O)/C1=C/c1cccn1-c1ccccc1	none
O=C1C(=Cc2ccc(Br)o2)C(=O)c2ccccc21	ST2 inh 52.0%
Cc1nccn1CCC1CCCCN1C(=O)Cn1nnnc1CN1CCOCC1 (configuration not stated)	none
COC1CCN(c2ccc(-c3nc(CCCc4ccccc4)no3)cn2)CC1	none
Cc1ccc(Cl)cc1NC(=O)CN1CCN(Cc2ccccc2F)S1(=O)=O	ST2 inh 97%
CCn1cc(C(=O)N2CCCCCC2)c(=O)c2cc(S(=O)(=O)N3CCOCC3)ccc21	none
Cc1ccc(-c2noc(COc3ccccc3)n2)cc1	none
Cc1ccn2cc(-c3ccc(Cl)cc3)nc2c1	none
COc1ccc(/C=C2\SC(=O)N(c3ccc(O)cc3)C2=O)cc1	none
Cc1cc(C)nc(NS(=O)(=O)c2ccc(NS(=O)(=O)c3ccc(F)cc3)cc2)n1	none
CCn1nc(-c2ccc(OC)c(OC)c2)c2c(=O)n(C)c(=O)[nH]c21	none
CCOc1ccc(Cl)cc1CN(C)C(=O)CC(=O)Nc1ccccc1C	none
O=S(=O)(c1ccc(Br)cc1)N1CCN(Cc2ccccc2)CC1	none
CC(C)(O)C#Cc1ccc(C#Cc2ccc(C#CC(C)(C)O)cc2)cc1	none
Cc1cccc(C)c1NC(=O)c1ccco1	none
CCC(NC(=O)c1cc(NC(C)=O)ccc1Cl)c1cc(C)ccn1 (configuration not stated)	none
